From PMC11006913 come the findings set out here.

What all share (assay): PBM; 200 nM protein, PBS
Common to all, as to settings: dsDNA, one strand shown

Assay [1] has as its target NKX2-5 (Homo sapiens, UniProt P52952 125-210, R139K).
Assay [2] addresses NKX2-5 (Homo sapiens, UniProt P52952 125-210).
Assay [3] deals with HOXB9 (Homo sapiens, UniProt P17482 171-250, T197M).
Assay [4] deals with HOXC9 (Homo sapiens, UniProt P31274 178-260, K195R).
Assay [5] addresses T1, VENTX (Homo sapiens, UniProt O95231 78-163).
T1 sequence: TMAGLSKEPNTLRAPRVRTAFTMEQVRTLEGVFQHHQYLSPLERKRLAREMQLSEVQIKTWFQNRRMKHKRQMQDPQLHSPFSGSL

Assay [6] has as its target T2, PAX4 (Homo sapiens, UniProt O43316 9-242, R200K).
T2 sequence: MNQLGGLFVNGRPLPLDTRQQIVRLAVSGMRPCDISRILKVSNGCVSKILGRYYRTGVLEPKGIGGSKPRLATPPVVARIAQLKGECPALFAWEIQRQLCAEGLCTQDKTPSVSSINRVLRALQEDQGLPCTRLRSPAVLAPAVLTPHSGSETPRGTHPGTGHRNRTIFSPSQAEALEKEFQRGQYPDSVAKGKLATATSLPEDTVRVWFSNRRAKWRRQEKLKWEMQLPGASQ

Assay [7] addresses T3, VENTX (Homo sapiens, UniProt O95231 78-163, Y115F).
T3 sequence: T1 sequence with Y38F

Assay [8] addresses T4, PAX4 (Homo sapiens, UniProt O43316 9-242).
T4 sequence: T2 sequence with K192R

Assay [9] deals with HOXB9 (Homo sapiens, UniProt P17482 171-250).
HOXB9 (Homo sapiens, UniProt P17482 171-250), sequence (P17482 171-250): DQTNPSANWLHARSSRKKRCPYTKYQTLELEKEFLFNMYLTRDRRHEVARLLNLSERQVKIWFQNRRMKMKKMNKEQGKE
Assay [10] deals with T5, PAX4 (Homo sapiens, UniProt O43316 9-242, R200Q).
T5 sequence: T2 sequence with K192Q

The target in assay [11] is HOXC9 (Homo sapiens, UniProt P31274 178-260, R193K).
HOXC9 (Homo sapiens, UniProt P31274 178-260, R193K), sequence (P31274 178-260 R193K): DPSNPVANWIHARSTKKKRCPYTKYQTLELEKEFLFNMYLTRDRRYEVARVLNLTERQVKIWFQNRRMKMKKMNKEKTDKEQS
For assay [12], the target named is T6, PAX4 (Homo sapiens, UniProt O43316 9-242, F177V).
T6 sequence: T2 sequence with F169V, K192R

The next assay addresses HOXC10 (Homo sapiens, UniProt Q9NYD6 254-340, K271E).
Assay [13] has as its target T7, PAX4 (Homo sapiens, UniProt O43316 9-242, F177Y).
T7 sequence: T2 sequence with F169Y, K192R

The target in the next assay is VAX1 (Homo sapiens, UniProt Q5SQQ9 86-172).
VAX1, sequence (Q5SQQ9 86-172): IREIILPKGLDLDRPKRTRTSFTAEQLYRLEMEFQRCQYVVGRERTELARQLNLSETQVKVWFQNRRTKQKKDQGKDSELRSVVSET
Assay [14] deals with HOXB9 (Homo sapiens, UniProt P17482 171-250, R186Q).
HOXB9 (Homo sapiens, UniProt P17482 171-250, R186Q), sequence (P17482 171-250 R186Q): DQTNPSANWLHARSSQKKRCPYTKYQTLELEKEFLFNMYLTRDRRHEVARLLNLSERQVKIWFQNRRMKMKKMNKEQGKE
Assay [15] deals with HOXC9 (Homo sapiens, UniProt P31274 178-260, R222W).
HOXC9 (Homo sapiens, UniProt P31274 178-260, R222W), sequence (P31274 178-260 R222W): as the sequence (P31274 178-260 R193K) above, with K16R, R45W counted along it
Assay [16] deals with T8, PAX4 (Homo sapiens, UniProt O43316 9-242, R227W).
T8 sequence: T2 sequence with K192R, R219W

Assay [17] deals with HOXA2 (Homo sapiens, UniProt O43364 129-215, Y150S).
HOXA2 (Homo sapiens, UniProt O43364 129-215, Y150S), sequence (O43364 129-215 Y150S): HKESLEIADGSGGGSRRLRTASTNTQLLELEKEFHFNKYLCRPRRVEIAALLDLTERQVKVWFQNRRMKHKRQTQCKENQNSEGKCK
Assay [18] deals with HOXA2 (Homo sapiens, UniProt O43364 129-215).
HOXA2 (Homo sapiens, UniProt O43364 129-215), sequence (O43364 129-215): as the sequence (O43364 129-215 Y150S) above, with S22Y counted along it

Where a chain is given by its changes, count along the chain named.

NKX2-5 (Homo sapiens, UniProt P52952 125-210), sequence (P52952 125-210): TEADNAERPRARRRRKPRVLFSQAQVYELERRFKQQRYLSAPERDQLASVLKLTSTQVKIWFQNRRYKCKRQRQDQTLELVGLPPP
NKX2-5 (Homo sapiens, UniProt P52952 125-210, R139K), sequence (P52952 125-210 R139K): as the sequence (P52952 125-210) above, with R15K counted along it
HOXB9 (Homo sapiens, UniProt P17482 171-250, T197M), sequence (P17482 171-250 T197M): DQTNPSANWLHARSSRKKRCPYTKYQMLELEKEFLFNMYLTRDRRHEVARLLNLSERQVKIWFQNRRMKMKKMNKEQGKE
HOXC10, sequence (Q9NYD6 254-340 K271E): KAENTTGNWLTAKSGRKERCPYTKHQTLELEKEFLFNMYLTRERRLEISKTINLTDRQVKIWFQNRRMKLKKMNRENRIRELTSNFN
HOXC9 (Homo sapiens, UniProt P31274 178-260, K195R), sequence (P31274 178-260 K195R): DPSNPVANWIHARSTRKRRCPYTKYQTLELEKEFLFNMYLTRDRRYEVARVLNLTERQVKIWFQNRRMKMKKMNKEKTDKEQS

With TCACTCGA, the binding signal with NKX2-5 [1] was 10.9 upbm affinity estimate (log intensity, higher = more binding, comparable within an allelic series); with NKX2-5 [2] it was 10.9 upbm affinity estimate (log intensity, higher = more binding, comparable within an allelic series).

Take AGACCGCG: the binding signal in the assay with NKX2-5 [1] was 8.9 upbm affinity estimate (log intensity, higher = more binding, comparable within an allelic series); in the assay with NKX2-5 [2], 8.83 upbm affinity estimate (log intensity, higher = more binding, comparable within an allelic series).

Regarding CACTAAGC, the binding signal in the assay with NKX2-5 [1] was 10.7 upbm affinity estimate (log intensity, higher = more binding, comparable within an allelic series); with NKX2-5 [2] it was 10.6 upbm affinity estimate (log intensity, higher = more binding, comparable within an allelic series).

Regarding ATAAGATG, the binding signal with NKX2-5 [1] is 10.5 upbm affinity estimate (log intensity, higher = more binding, comparable within an allelic series); with NKX2-5 [2], 10.6 upbm affinity estimate (log intensity, higher = more binding, comparable within an allelic series).

In the case of ACGTCCCG, the binding signal with NKX2-5 [1] was 8.76 upbm affinity estimate (log intensity, higher = more binding, comparable within an allelic series); with NKX2-5 [2], 8.79 upbm affinity estimate (log intensity, higher = more binding, comparable within an allelic series).

With AAAGTGCC, the binding signal in the assay with NKX2-5 [1] was 11.6 upbm affinity estimate (log intensity, higher = more binding, comparable within an allelic series); with NKX2-5 [2], 11.7 upbm affinity estimate (log intensity, higher = more binding, comparable within an allelic series).

Turning to ACTCTACT, the binding signal was 10.7 upbm affinity estimate (log intensity, higher = more binding, comparable within an allelic series) with NKX2-5 [1] and 10.8 upbm affinity estimate (log intensity, higher = more binding, comparable within an allelic series) in the assay with NKX2-5 [2].

In the case of ACCGGAGC, the binding signal with NKX2-5 [1] is 8.8 upbm affinity estimate (log intensity, higher = more binding, comparable within an allelic series); with NKX2-5 [2], 8.81 upbm affinity estimate (log intensity, higher = more binding, comparable within an allelic series).

With AGTGCCTA, the binding signal is 11.2 upbm affinity estimate (log intensity, higher = more binding, comparable within an allelic series) in the assay with NKX2-5 [1] and 11.1 upbm affinity estimate (log intensity, higher = more binding, comparable within an allelic series) in the assay with NKX2-5 [2].

As for CAGTTGGC, the binding signal with NKX2-5 [1] was 8.87 upbm affinity estimate (log intensity, higher = more binding, comparable within an allelic series); with NKX2-5 [2], 8.7 upbm affinity estimate (log intensity, higher = more binding, comparable within an allelic series).

Turning to CTAGTACA, the binding signal is 10.5 upbm affinity estimate (log intensity, higher = more binding, comparable within an allelic series) with NKX2-5 [1] and 10.6 upbm affinity estimate (log intensity, higher = more binding, comparable within an allelic series) in the assay with NKX2-5 [2].

Turning to CGTAATTA, the binding signal is 10.2 upbm affinity estimate (log intensity, higher = more binding, comparable within an allelic series) in the assay with HOXB9 [3]; 12.7 upbm affinity estimate (log intensity, higher = more binding, comparable within an allelic series) in the assay with HOXC9 [4]; 12.7 upbm affinity estimate (log intensity, higher = more binding, comparable within an allelic series) with VENTX [5]; 11.9 upbm affinity estimate (log intensity, higher = more binding, comparable within an allelic series) with PAX4 [6]; 12.3 upbm affinity estimate (log intensity, higher = more binding, comparable within an allelic series) in the assay with VENTX [7]; 12.4 upbm affinity estimate (log intensity, higher = more binding, comparable within an allelic series) with PAX4 [8]. Also, the binding signal with HOXB9 [9] is 11.9 upbm affinity estimate (log intensity, higher = more binding, comparable within an allelic series); with PAX4 [10], 12.3 upbm affinity estimate (log intensity, higher = more binding, comparable within an allelic series); with HOXC9 [11] it was 12.7 upbm affinity estimate (log intensity, higher = more binding, comparable within an allelic series); in the assay with PAX4 [12], 10.7 upbm affinity estimate (log intensity, higher = more binding, comparable within an allelic series); with HOXC10, 12.3 upbm affinity estimate (log intensity, higher = more binding, comparable within an allelic series); in the assay with PAX4 [13], 11.1 upbm affinity estimate (log intensity, higher = more binding, comparable within an allelic series). Besides, the binding signal with VAX1 is 13.6 upbm affinity estimate (log intensity, higher = more binding, comparable within an allelic series); with HOXB9 [14] it was 11.7 upbm affinity estimate (log intensity, higher = more binding, comparable within an allelic series); in the assay with HOXC9 [15] it was 10.9 upbm affinity estimate (log intensity, higher = more binding, comparable within an allelic series); in the assay with PAX4 [16], 11.1 upbm affinity estimate (log intensity, higher = more binding, comparable within an allelic series); in the assay with HOXA2 [17], 11 upbm affinity estimate (log intensity, higher = more binding, comparable within an allelic series); in the assay with HOXA2 [18] it was 13.2 upbm affinity estimate (log intensity, higher = more binding, comparable within an allelic series).

GCTAATTA: the binding signal with HOXB9 [3] was 10.2 upbm affinity estimate (log intensity, higher = more binding, comparable within an allelic series); with HOXC9 [4], 12.5 upbm affinity estimate (log intensity, higher = more binding, comparable within an allelic series); with VENTX [5], 13.5 upbm affinity estimate (log intensity, higher = more binding, comparable within an allelic series); with PAX4 [6], 12.3 upbm affinity estimate (log intensity, higher = more binding, comparable within an allelic series); with VENTX [7], 12.8 upbm affinity estimate (log intensity, higher = more binding, comparable within an allelic series); with PAX4 [8], 12.9 upbm affinity estimate (log intensity, higher = more binding, comparable within an allelic series). For the same sequence, the binding signal is 11.8 upbm affinity estimate (log intensity, higher = more binding, comparable within an allelic series) in the assay with HOXB9 [9]; 12.9 upbm affinity estimate (log intensity, higher = more binding, comparable within an allelic series) with PAX4 [10]; 12.5 upbm affinity estimate (log intensity, higher = more binding, comparable within an allelic series) in the assay with HOXC9 [11]; 10.9 upbm affinity estimate (log intensity, higher = more binding, comparable within an allelic series) in the assay with PAX4 [12]; 12.1 upbm affinity estimate (log intensity, higher = more binding, comparable within an allelic series) with HOXC10; 11.4 upbm affinity estimate (log intensity, higher = more binding, comparable within an allelic series) with PAX4 [13]. The binding signal in the assay with VAX1 was 14 upbm affinity estimate (log intensity, higher = more binding, comparable within an allelic series); with HOXB9 [14], 11.5 upbm affinity estimate (log intensity, higher = more binding, comparable within an allelic series); in the assay with HOXC9 [15], 10.9 upbm affinity estimate (log intensity, higher = more binding, comparable within an allelic series); in the assay with PAX4 [16] it was 11.4 upbm affinity estimate (log intensity, higher = more binding, comparable within an allelic series); with HOXA2 [17], 10.8 upbm affinity estimate (log intensity, higher = more binding, comparable within an allelic series); with HOXA2 [18] it was 13.4 upbm affinity estimate (log intensity, higher = more binding, comparable within an allelic series).
